# Source: PubChem BioAssay (National Center for Advancing Translational Sciences (NCATS))
# HepG2 tox = kills HepG2 cells in TGF-b inhibitor counter-screen | Potency, µM (highest dose often 46.1 µM), for inactives: top-dose activity change, negative = cytotoxicity, usual class: cytotoxic | actives 0.76% (n = 410,000) | HepG2 CAGA-GFP viability, ATP luminescence, 18 h; further: potency means the concentration at half of the fitted maximal effect
#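 CellTiter-Glo luminescence gave cytotoxicity after 18 hours at 37 degrees C. The cells were HepG2 CAGA-GFP in 1% FBS DMEM, stimulated with 500 pg/mL TGF-beta after compound addition. %Activity was normalised to no-cell wells (complete cell-killing) and DMSO (no toxicity), and curves were fitted and classified.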
# TDP1 cell noCPT = qHTS for Inhibitors of human tyrosyl-DNA phosphodiesterase 1 (TDP1): qHTS in cells in absence of CPT; DT40 Tdp1-/- hTDP1 cells, no CPT, ATP luminescence, 48 h; Potency, µM (titrated, usually from 46.2 µM), for inactives: top-dose activity change, negative = growth inhibition, actives largely listed as inhibitors; actives 15% (n = 420,000); further: potency means the concentration at half of the fitted maximal effect; on the % scale 0 is the no-effect control and ±100 the full control effect; nearly all actives have a fitted effect of over 55% in size
#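 Stably hTDP1-transfected Tdp1-null chicken DT40 cells were treated with library compounds minus camptothecin and grown for at least 48 hr at 37 °C, after which cellular ATP was quantified by luminescence.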
# TGFb SMAD3 inh = inhibitors of TGF-b signaling | HepG2 CAGA-GFP TGF-b/SMAD3 reporter, GFP fluorescence, 18 h; TGF-beta stimulated, 500 pg/mL final | Potency, µM (titrated, usually from 46.1 µM), for inactives: top-dose activity, negative = inhibition, hits mostly inhibitors | actives 1.2% (n = 410,000) | AID 588855; further: potency means the concentration at half of the fitted maximal effect; on the % scale 0 is the no-effect control and ±100 the full control effect; nearly all actives have a fitted effect of over 65% in size
#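 Smad-responsive CAGA-GFP expression was quantified in HEPG2 cells exposed to compounds and 500 pg/mL final TGF-beta for 18 h at 37 degrees C; unstimulated wells defined full inhibition.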
# IL-1B inflam inh = inhibitors of inflammasome signaling (IL-1 beta secretion). activity change, % at 57.5 µM. AID 743279. actives 4.7% (n = 360,000). THP-1 LPS/ATP IL-1B secretion, AlphaLISA, 16 h; hits give low values; in the data active means activity change below about -50%; inconclusive means mostly about -30% to -49%; further: on the % scale 0 is the no-effect control and ±100 the full control effect
#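 THP-1 cells pretreated 1 hr with compounds (up to 57.5 uM final), then stimulated with LPS (250 ng/mL final) plus ATP (1.25 mM final); secreted IL-1B measured by AlphaLISA after 16 hr, decreased signal indicating inhibition.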
# DT40 TDP1 CPT = DT40-hTDP1 cell growth loss with CPT; chicken DT40 Tdp1-/-;hTDP1 cells + 20 nM CPT, ATP luminescence, 48 h; Potency, µM (doses to about 46.2 µM), without a hit: at the highest dose activity change, negative = growth inhibition, hits mostly inhibitors; actives 12% (n = 420,000); further: potency means the concentration at half of the fitted maximal effect; on the % scale 0 is the no-effect control and ±100 the full control effect; nearly all actives have a fitted effect of over 55% in size
#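 Chicken DT40 Tdp1-/- cells stably complemented with human TDP1 were seeded at 400 cells/well in medium containing 20 nM camptothecin, exposed to pin-transferred compounds, and grown at 37 °C for at least 48 hr. Viability was read as ATP luminescence.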
# ASM inhibitor = human S-ASM enzyme inhibition. P17405. placental ASM, HMU-PC fluorogenic substrate, 60 min. Potency, µM (highest dose often 57.5 µM), inactives show at the top dose activity change, negative = inhibition, hits mostly inhibitors. actives 0.006% (n = 340,000). AID 504937; further: potency means the concentration at half of the fitted maximal effect
# Target sequence (P17405 47-631 limits assumed): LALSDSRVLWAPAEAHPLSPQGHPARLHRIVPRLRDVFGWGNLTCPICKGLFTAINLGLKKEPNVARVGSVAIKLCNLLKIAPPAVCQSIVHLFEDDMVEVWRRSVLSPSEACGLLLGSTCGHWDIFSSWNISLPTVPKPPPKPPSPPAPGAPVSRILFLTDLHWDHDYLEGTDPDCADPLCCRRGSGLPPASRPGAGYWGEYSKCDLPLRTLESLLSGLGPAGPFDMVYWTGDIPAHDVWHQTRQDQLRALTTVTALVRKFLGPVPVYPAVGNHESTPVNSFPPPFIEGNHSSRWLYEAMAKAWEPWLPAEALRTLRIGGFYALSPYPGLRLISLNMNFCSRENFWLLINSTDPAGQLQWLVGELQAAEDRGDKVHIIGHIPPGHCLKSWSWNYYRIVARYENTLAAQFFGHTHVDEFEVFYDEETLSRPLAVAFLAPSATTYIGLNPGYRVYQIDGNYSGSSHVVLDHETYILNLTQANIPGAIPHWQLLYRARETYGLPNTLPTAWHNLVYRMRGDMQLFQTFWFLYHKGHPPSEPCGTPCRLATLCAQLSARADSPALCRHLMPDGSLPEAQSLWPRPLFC
#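 Fluorescence read-out (Ex 386 nm, Em 447 nm) after stopping the reaction at pH 10. Enzyme: ASM from human placenta; substrate HMU-PC0, 9 uM final; 60 min, 37 °C. Compound preincubation 10 min, ambient temperature.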
# An asterisk follows results filed as active; i = inactive; ? = inconclusive; · = not tested or not shown; [ ] = another dose, or the depositor's remark. In the library only some 19% were active in any assay of this set; here they are far more common. Unless noted, the call rests on the fitted dose curve; in most records, active means well fitted curve in the direction sought with a large enough effect; inconclusive means small, poorly fitted or top-dose-only effect, or another doubt; inactive means no such curve, though single readings can be large; an effect the other way counts as inactive or inconclusive.
SMILES,HepG2 tox,TDP1 cell noCPT,TGFb SMAD3 inh,IL-1B inflam inh,DT40 TDP1 CPT,ASM inhibitor
CC(=O)Nc1ccccc1-c1nc2ccccc2n(CC(=O)c2ccc(Br)cc2)c1=O,-10%,?,0%,·,?,·
CCS(=O)(=O)c1ccc(-c2csc(-c3ccccc3Cl)n2)c(Cl)c1Cl,13%,23µM*,-2%,-25,?,-2%
COc1ccc(/C=N\NC(=O)c2ccccc2Br)cc1COc1c(F)c(F)cc(F)c1F,-48%,16µM*,?,-25,?,-10%
COc1ccc(-n2c(-c3ccco3)nc3c(cnn3-c3ccc(C)cc3)c2=O)cc1,5%,12µM*,-14%,-7,12µM*,1%
COc1ccc(OCCNC(=O)c2ccc3nc(C)c(N(C)C(=O)CCc4ccccc4)n3c2)cc1,3%,?,-4%,-10,23µM*,·
CCOC(=O)N1CCN(S(=O)(=O)c2ccc(C(=O)Nc3nc4ccccc4s3)cc2)CC1,1%,?,?,-5,?,7%
CCOC(=O)N1CCc2c(sc3c2c(=O)n(CCc2ccccc2)c(=O)n3Cc2ccc(C)cc2C)C1,-30%,23µM*,-26%,·,?,·
CC(=O)Nc1ccc(NC(=O)C2Cc3c(-c4ccc(Cl)cc4)ccnc3O2)cc1 (stereo not drawn),-25%,-1%,9%,10,-3%,·
CN(C)c1ccc(C2Nc3cccc4cccc(c34)N2)cc1,-25%,23µM*,-13%,10,?,-2%
Cc1ccccc1-n1c(SCc2ccc(Cl)cc2)nc2[nH]ncc2c1=O,-100%,18µM*,?,·,16µM*,·
CCCC1(C(=O)OC)NC(c2ccc(OC)c(OC)c2)C2C(=O)N(c3cccc(C(C)=O)c3)C(=O)C21 (stereo not drawn),-4%,-11%,-2%,12,-3%,0%
CN(/C(=N\S(=O)(=O)c1ccccc1)c1ccccc1)c1ccc(O)cc1,-22%,?,-5%,31,?,-1%
C=CCn1c(Oc2cc(C)ccc2C)nc2c1c(=O)n(C)c(=O)n2C,5%,16µM*,-20%,-1,15µM*,-2%
O=C(C[C@H]1C/C=C\C[C@H](Cc2ccc(F)cc2)C(=O)O[C@@H](c2ccccc2)CNC1=O)NCCO,-10%,?,-27%,-3,?,1%
C/C(=N\Nc1cccc([N+](=O)[O-])c1)c1cc(F)ccc1O,-13%,13µM*,?,-10,?,-22%
COc1ccccc1Nc1nn2c(=O)c3ccc(C(=O)NCCC4=CCCCC4)cc3nc2s1,5µM*,3.3µM*,5µM*,·,1.5µM*,·
Cc1ccc(C(=O)NC2CCc3ccccc3C2=O)cc1 (stereo not drawn),1%,-25%,-10%,-6,?,7%
COc1ccc(NC(=O)c2c(NC(=O)COc3ccccc3)sc3c2CCCCC3)cc1,4%,-7%,4%,·,-1%,·
Cc1ccc(N(C(=O)CNC(=O)c2ccco2)C(C(=O)NC2CCCCC2)c2cccnc2)cc1C (stereo not drawn),-2%,2%,-3%,-13,0%,0%
CCOC(=O)Cn1nnnc1CN1CCN(c2ccc(OC)cc2)CC1,6%,7%,-3%,19,23%,3%
COc1ccc2[nH]c(C)c(CCNC(=S)Nc3ccc(C)cc3)c2c1,-24%,?,?,-26,18µM*,-1%
O=C(Cn1ccc(=O)[nH]c1=O)c1ccc([N+](=O)[O-])o1,-37%,2.1µM*,?,?,5.2µM*,·
COc1ccc(Br)cc1CN(C)C(=O)c1cc(Cl)c2c(c1)OCCO2,-2%,21µM*,-19%,-26,?,-2%[11.5 µM]
CCOc1ccc(CCNC(=O)C2CCN(Cc3nc(-c4ccc(OC)c(OC)c4)oc3C)CC2)cc1OCC,-21%,-7%,7%,·,-1%,·
CCOC(=O)c1ccc(N2C(=O)c3n[nH]c(-c4ccco4)c3C2c2ccc(OCC)cc2)cc1 (stereo not drawn),-76%,16µM*,7.1µM*,·,?,·
SMILES,HepG2 tox,TDP1 cell noCPT,TGFb SMAD3 inh,IL-1B inflam inh,DT40 TDP1 CPT,ASM inhibitor
COc1ccc(-c2noc(-c3ccc(NCCc4ccccc4)c([N+](=O)[O-])c3)n2)cc1OC,2%,-20%,-14%,·,-18%,·
COc1ccc(CN(C(=O)c2snc(C(N)=O)c2N)C(C(=O)NC2CCCC2)c2cc(OC)ccc2OC)cc1 (stereo not drawn),-18%,?,-37%,-15,-28%,148%
Cc1ccc(C)c(NC(=O)CSc2ncnc3nc[nH]c23)c1,-12%,-9%,-4%,33,-15%,0%
CCC(=O)Nc1ccc(C)cc1-c1nc2ccccc2n(C(C)C(=O)Nc2ccccc2CC)c1=O (stereo not drawn),-27%,21µM*,?,·,18µM*,·
COc1cc(C2C(C(=O)Nc3ccccc3C)=C(C)Nc3nc(SCc4cc(C)ccc4C)nn32)ccc1O (stereo not drawn),7.1µM*,?,10µM*,·,?,·
Cc1ccc(-c2noc(C3CCCN(C(=O)c4cccc(F)c4)C3)n2)cc1 (stereo not drawn),-23%,29µM*,?,-5,?,-10%
Cc1ccccc1-c1noc(-c2ccc(NC3CCCC3)c([N+](=O)[O-])c2)n1,14%,-19%,7%,·,-12%,·
CCCCCCCCCCCC[N+](C)(C)Cc1ccccc1,·,1.7µM*,·,·,1.5µM*,·
